Experimental data published in PubChem BioAssay (NCATS).
Values joined by “and” are separate entries in the source; they are usually repeats but may differ in a detail not shown here. Equal values may be shown once. Results filed as inconclusive are left out. Active and inactive are the calls of the source. Calls come from the whole dose curve; as a rule, active = well fitted curve in the direction sought with a large enough effect; inconclusive = small, poorly fitted or top-dose-only effect, or another doubt; inactive = no such curve, though single readings can be large; an effect the other way counts as inactive or inconclusive.

Key:
W2 = assay: qHTS profiling for inhibitors of Plasmodium falciparum proliferation (AID 504749);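 note: 0% = DMSO vehicle and full inhibition = artemisinin control; nearly all actives have a fitted effect of over 60% in size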; details: P. falciparum in erythrocytes, SYBR Green DNA, 72 h; series mostly up to 28.7 µM
Method in brief: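 SYBR Green fluorescence of parasite DNA, read after lysis and overnight dark incubation, measured growth over 72 h in erythrocyte culture at 0.3% parasitemia and 2.5% hematocrit. Data normalised to DMSO and 0.29 uM artemisinin, with plate-drift correction.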

CRL-7250 = normal cell line; assay: Cytotoxic Profiling of Annotated Libraries Using Quantitative High-Throughput Screening (AID 1296008); details: Five cell lines viability, CellTiter-Glo ATP luminescence, 48-72 h; max response: stronger effect = lower value; note: nearly all actives have a fitted effect of over 60% in size; note: potency is the fitted concentration of half-maximal effect; for max response: % is set by controls: 0 for no effect and ±100 for the full control effect
Method in brief: (§1)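 Cytotoxicity was measured as CellTiter-Glo ATP luminescence, read after 10 min at room temperature. Compound treatment of the cells lasted 48 or 72 hr at 37 degrees Celsius in a qHTS format.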

HEK293 = assay: as above; details: Five cell lines viability, CellTiter-Glo ATP luminescence, 48-72 h; max response: stronger effect = lower value
Method in brief: as §1

HaCat [1] = assay: as above; details: Five cell lines viability, CellTiter-Glo ATP luminescence, 48-72 h; max response: stronger effect = lower value
Method in brief: as §1

KB-3-1 = assay: as above; details: Five cell lines viability, CellTiter-Glo ATP luminescence, 48-72 h; max response: stronger effect = lower value
Method in brief: as §1

NIH3T3 [2] = assay: as above; details: Five cell lines viability, CellTiter-Glo ATP luminescence, 48-72 h; max response: stronger effect = lower value
Method in brief: as §1

HACAT [3] = assay: qHTS assay to identify novel small-molecules to repurpose for Merkel cell carcinoma treatment (AID 1296009); details: MCC and control cell lines, CellTiter-Glo viability, 72 h; at 44.8 µM (top of the series) unless noted; note: nearly all actives have a fitted effect of over 60% in size; note: potency is the fitted concentration of half-maximal effect
Method in brief: (§2)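 Cell viability, measured as CellTiter-Glo luminescence, was normalized between DMSO and no-cell wells. The cells had been exposed to 8- or 11-point compound dilutions for 72 hr at 37 degree celsius.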

HEK293T = assay: as above; details: MCC and control cell lines, CellTiter-Glo viability, 72 h; at 44.8 µM (top of the series) unless noted
Method in brief: as §2

MCC-13 = assay: as above; details: MCC and control cell lines, CellTiter-Glo viability, 72 h; series mostly up to 46 µM
Method in brief: as §2

MCC-26 = assay: as above; details: MCC and control cell lines, CellTiter-Glo viability, 72 h; series mostly up to 46 µM
Method in brief: as §2

MKL-1 = assay: as above; details: MCC and control cell lines, CellTiter-Glo viability, 72 h; series mostly up to 46 µM
Method in brief: as §2

MKL-2 = assay: as above; details: MCC and control cell lines, CellTiter-Glo viability, 72 h; series mostly up to 46 µM
Method in brief: as §2

NIH3T3 [4] = assay: as above; details: MCC and control cell lines, CellTiter-Glo viability, 72 h; at 44.8 µM (top of the series) unless noted
Method in brief: as §2

UISO = assay: as above; details: MCC and control cell lines, CellTiter-Glo viability, 72 h; series mostly up to 46 µM
Method in brief: as §2

WaGa = assay: as above; details: MCC and control cell lines, CellTiter-Glo viability, 72 h; series mostly up to 46 µM
Method in brief: as §2

C33A = assay: Primary qHTS to identify gynecologic anti-cancer compounds using libraries of approved drugs and bioactive compounds (AID 1345084); details: Gynecologic cancer cell panel viability, ATPlite luminescence, 48 h; series mostly up to 57.5 µM; note: nearly all actives have a fitted effect of over 55% in size; note: potency is the fitted concentration of half-maximal effect
Method in brief: (§3)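 48 h compound exposure at 37 C, 5% CO2; five-point qHTS. ATPlite luminescence readout of cell ATP.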

CASKI = assay: as above; details: Gynecologic cancer cell panel viability, ATPlite luminescence, 48 h; series mostly up to 57.5 µM
Method in brief: as §3

Es-2 = assay: as above; details: Gynecologic cancer cell panel viability, ATPlite luminescence, 48 h; series mostly up to 57.5 µM
Method in brief: as §3

HeLa = assay: as above; details: Gynecologic cancer cell panel viability, ATPlite luminescence, 48 h; series mostly up to 57.5 µM
Method in brief: as §3

CAOV3 = assay: as above; details: Gynecologic cancer cell panel viability, ATPlite luminescence, 48 h; series mostly up to 57.5 µM
Method in brief: as §3

Oc1cccc(O)c1
inactive: Potency (W2) | max response (CRL-7250) -6.09% | outcome (HEK293) | outcome (HaCat [1]) | max response (KB-3-1) -21.4% | outcome (NIH3T3 [2]) | outcome (HACAT [3]) | outcome (HEK293T) | Potency (MCC-13) | Potency (MCC-26) | Potency (MKL-1) | Potency (MKL-2) | outcome (NIH3T3 [4]) | Potency (UISO) | Potency (WaGa) | Potency (C33A) | Potency (CASKI) | Potency (Es-2) | Potency (HeLa)

CC(=O)CCC(=O)O
inactive: Potency (W2) | max response (CRL-7250) -8.02% | outcome (HEK293) | outcome (HaCat [1]) | max response (KB-3-1) 2.58% | outcome (NIH3T3 [2]) | outcome (HACAT [3]) | outcome (HEK293T) | Potency (MCC-13) | Potency (MCC-26) | Potency (MKL-1) | Potency (MKL-2) | outcome (NIH3T3 [4]) | Potency (UISO) | Potency (WaGa) | Potency (C33A) | Potency (CASKI) | Potency (Es-2) | Potency (HeLa)

CCCCCCCCCCCCCCCC(=O)NCCO
inactive: Potency (W2) | outcome (CRL-7250) | outcome (HEK293) | max response (HaCat [1]) -5.78% | max response (KB-3-1) -1.52% | max response (NIH3T3 [2]) 2.39% | outcome (HEK293T) | Potency (MCC-13) | Potency (MCC-26) | Potency (MKL-1) | Potency (MKL-2) | Potency (UISO) | Potency (WaGa) | Potency (C33A) | Potency (CASKI) | Potency (Es-2) | Potency (HeLa)

CN(C)CCCN1c2ccccc2CCc2ccccc21
active: Potency (HEK293) 13.3 µM | Potency (WaGa) 23.7 µM
inactive: max response (CRL-7250) 0.991% | max response (HaCat [1]) -28.4% | max response (KB-3-1) -10.8% | max response (NIH3T3 [2]) -1.95% | Potency (MCC-13) | Potency (MCC-26) | Potency (MKL-1) | Potency (C33A) | Potency (CAOV3) | Potency (CASKI)

COc1ccccc1O
inactive: Potency (W2) | max response (CRL-7250) 3.64% | max response (HEK293) -17.2% | max response (HaCat [1]) 3.89% | max response (KB-3-1) -18.3% and -7.82% | max response (NIH3T3 [2]) -2.65% | Potency (MCC-13) | Potency (MKL-1) | Potency (MKL-2) | Potency (UISO) | Potency (WaGa) | Potency (C33A) | Potency (CAOV3) | Potency (CASKI) | Potency (Es-2) | Potency (HeLa)

N[C@@H](CSCCCO)C(=O)O
inactive: Potency (W2) | max response (CRL-7250) -1.84% | outcome (HEK293) | max response (HaCat [1]) 2.87% | max response (KB-3-1) -1.02% | outcome (NIH3T3 [2]) | outcome (HEK293T) inactive [at 17.4 µM] | Potency (MCC-13) | Potency (MCC-26) | Potency (MKL-1) | Potency (MKL-2) | outcome (NIH3T3 [4]) inactive [at 17.4 µM] | Potency (UISO) | Potency (WaGa) | Potency (C33A) | Potency (CASKI) | Potency (Es-2) | Potency (HeLa)

CC1(C)Oc2ccc(C#N)cc2[C@@H](N2CCCC2=O)[C@@H]1O
inactive: outcome (CRL-7250) | max response (HEK293) -3.16% | max response (KB-3-1) -0.98% and -8.03% | max response (NIH3T3 [2]) -6.15% | Potency (MCC-13) | Potency (MCC-26) | Potency (MKL-1) | Potency (MKL-2) | Potency (UISO) | Potency (WaGa) | Potency (C33A) | Potency (CAOV3) | Potency (CASKI) | Potency (Es-2) | Potency (HeLa)

COc1ccc(S(=O)(=O)Nc2nnc(CC(C)C)s2)cc1
inactive: Potency (W2) | max response (CRL-7250) 0.202% | max response (HEK293) -9.93% | max response (HaCat [1]) -5.69% | max response (KB-3-1) -8.69% and 6.78% | max response (NIH3T3 [2]) -3.07% | Potency (MCC-13) | Potency (MCC-26) | Potency (MKL-1) | Potency (MKL-2) | Potency (UISO) | Potency (WaGa) | Potency (C33A) | Potency (CAOV3) | Potency (CASKI) | Potency (Es-2) | Potency (HeLa)

CC/C=C(\C(=O)N[C@@H]1C(=O)N2C(C(=O)OCOC(=O)C(C)(C)C)=C(COC(N)=O)CS[C@H]12)c1csc(N)n1
inactive: max response (CRL-7250) -3.67% | max response (HEK293) 1.21% | max response (HaCat [1]) -0.519% and -7.83% | max response (KB-3-1) -16.1% and -3.61% | max response (NIH3T3 [2]) -1.08% | Potency (MCC-13) | Potency (MCC-26) | Potency (MKL-1) | Potency (MKL-2) | Potency (UISO) | Potency (C33A) | Potency (CAOV3) | Potency (CASKI) | Potency (Es-2) | Potency (HeLa)

O=Cc1ccccc1C=O
inactive: Potency (W2) | max response (CRL-7250) -8.99% | outcome (HEK293) | max response (HaCat [1]) 3.01% | max response (KB-3-1) -3.37% | outcome (NIH3T3 [2]) | outcome (HEK293T) | Potency (MCC-13) | Potency (MCC-26) | Potency (MKL-1) | Potency (MKL-2) | outcome (NIH3T3 [4]) | Potency (UISO) | Potency (WaGa) | Potency (C33A) | Potency (CASKI) | Potency (Es-2) | Potency (HeLa)

C[C@]12CC[C@@H]3c4ccc(O)cc4CC[C@H]3[C@@H]1CCC2=O
active: Potency (HeLa) 28.2 µM
inactive: outcome (CRL-7250) | outcome (HEK293) | max response (HaCat [1]) 3.4% | max response (KB-3-1) 23.7% | max response (NIH3T3 [2]) 0.542% | outcome (HEK293T) | Potency (MCC-13) | Potency (MCC-26) | Potency (MKL-1) | Potency (MKL-2) | Potency (UISO) | Potency (WaGa) | Potency (C33A) | Potency (CAOV3) | Potency (CASKI) | Potency (Es-2)

NS(=O)(=O)c1cc2c(cc1Cl)NC(CSCc1ccccc1)=NS2(=O)=O
inactive: Potency (W2) | max response (CRL-7250) -1.78% | outcome (HEK293) | max response (HaCat [1]) -9.13% | max response (KB-3-1) 1.03% | outcome (NIH3T3 [2]) | outcome (HEK293T) | Potency (MCC-13) | Potency (MCC-26) | Potency (MKL-1) | Potency (MKL-2) | outcome (NIH3T3 [4]) | Potency (UISO) | Potency (WaGa) | Potency (C33A) | Potency (CASKI) | Potency (Es-2) | Potency (HeLa)

O=c1cc[nH]c(=O)[nH]1
inactive: Potency (W2) | outcome (CRL-7250) | outcome (HEK293) | max response (HaCat [1]) -1.66% | max response (KB-3-1) 20.9% | outcome (NIH3T3 [2]) | outcome (HEK293T) | Potency (MCC-13) | Potency (MCC-26) | Potency (MKL-1) | Potency (MKL-2) | outcome (NIH3T3 [4]) | Potency (UISO) | Potency (WaGa) | Potency (C33A) | Potency (CAOV3) | Potency (CASKI) | Potency (Es-2) | Potency (HeLa)

NC(=O)NNc1ccccc1
inactive: Potency (W2) | max response (CRL-7250) 2.83% | max response (HEK293) 0.574% | max response (HaCat [1]) -7.26% | max response (KB-3-1) 13.6% and -2.9% | max response (NIH3T3 [2]) -2.02% | Potency (MCC-13) | Potency (MCC-26) | Potency (MKL-1) | Potency (MKL-2) | Potency (UISO) | Potency (WaGa) | Potency (C33A) | Potency (CASKI) | Potency (Es-2) | Potency (HeLa)
